The whole screen tested about 5,500 compounds, of which about 2,000 (36%) were called active. About 18% were inconclusive and are not listed. Rule as the data show it: active = normalized growth mostly below about 0.91 (no sharp cut-off); inconclusive = no clear call, values can overlap the other calls; inactive = mostly above about 0.92. The list shows a part of the results.
Experiment: chemical genetic growth profiling, strain panel (AID 1159580);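 also: tested at 20 µM; growth read once vehicle control cultures reached saturation at 30 °C; 1 = growth at the plate median or of vehicle wells; lower values mean less growth of the strain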
Conditions: S. cerevisiae deletion strains, growth OD

Measured: normalized growth

CC1(C)C(O)CC(=O)C2(C)C1CC(O)C1(C)C2CCC2(C)C(c3ccoc3)OC(=O)C3OC321 (stereo not given)
inactive: locus YAL013W, strain DEP1, stronger effect = lower value 1 | locus YAL021C, strain ccr4, stronger effect = lower value 0.99 | locus YAL026C, strain drs2, stronger effect = lower value 1.02 | locus YAL030W, strain snc1, stronger effect = lower value 1 | locus YBL061C, strain skt5, stronger effect = lower value 1 | locus YBR009C, strain hhf1, stronger effect = lower value 0.999 | locus YBR021W, strain FUR4, stronger effect = lower value 0.931 | locus YBR023C, strain chs3, stronger effect = lower value 0.99 | locus YBR171W, strain sec66, stronger effect = lower value 0.995 | locus YBR229C, strain ROT2, stronger effect = lower value 1 | locus YBR231C, strain swc5, stronger effect = lower value 0.999 | locus YBR279W, strain paf1, stronger effect = lower value 0.997 | locus YCL011C, strain gbp2, stronger effect = lower value 1 | locus YCL016C, strain dcc1, stronger effect = lower value 1.01 | locus YCL029C, strain bik1, stronger effect = lower value 1 | locus YCL061C, strain MRC1, stronger effect = lower value 0.993 | locus YCL069W, strain vba3, stronger effect = lower value 1.03 | locus YCR088W, strain abp1, stronger effect = lower value 0.989 | locus YDL005C, strain med2, stronger effect = lower value 0.99 | locus YDL035C, strain GPR1, stronger effect = lower value 0.989 | locus YDL040C, strain nat1, stronger effect = lower value 0.997 | locus YDL074C, strain BRE1, stronger effect = lower value 0.976 | locus YDL101C, strain DUN1, stronger effect = lower value 1.01 | locus YDL185W, strain tfp1, stronger effect = lower value 1.02 | locus YDL192W, strain arf1, stronger effect = lower value 0.988 | locus YDR001C, strain nth1, stronger effect = lower value 0.999 | locus YDR069C, strain doa4, stronger effect = lower value 1 | locus YDR101C, strain arx1, stronger effect = lower value 1 | locus YDR137W, strain rgp1, stronger effect = lower value 0.997 | locus YDR159W, strain sac3, stronger effect = lower value 0.973 | locus YDR162C, strain NBP2, stronger effect = lower value 1 | locus YDR195W, strain ref2 0.939 | locus YDR297W, strain sur2, stronger effect = lower value 0.985 | locus YDR318W, strain mcm21, stronger effect = lower value 1 | locus YDR334W, strain swr1, stronger effect = lower value 0.998 | locus YDR335W, strain msn5, stronger effect = lower value 1 | locus YDR388W, stronger effect = lower value 1.01 | locus YDR392W, strain spt3, stronger effect = lower value 0.989 | locus YDR502C, strain sam2, stronger effect = lower value 1.02 | locus YEL003W, strain gim4, stronger effect = lower value 0.997 | locus YEL037C, strain rad23, stronger effect = lower value 1.02 | locus YEL061C, strain CIN8 (second series), stronger effect = lower value 0.995 | locus YER015W, strain faa2, stronger effect = lower value 1 | locus YER016W, strain bim1, stronger effect = lower value 1 | locus YER110C, stronger effect = lower value 1.01 | locus YER111C, strain swi4, stronger effect = lower value 0.99 | locus YER155C, strain BEM2 (second series), stronger effect = lower value 0.998 | locus YER155C, strain BEM2, stronger effect = lower value 1 | locus YER167W, strain BCK2, stronger effect = lower value 0.998 | locus YFR010W, strain ubp6, stronger effect = lower value 1.01 | locus YGL078C, strain dbp3, stronger effect = lower value 1.03 | locus YGL086W, strain mad1, stronger effect = lower value 1 | locus YGL167C, strain pmr1, stronger effect = lower value 1.01 | locus YGL173C, strain kem1, stronger effect = lower value 0.994 | locus YGL227W, strain vid30, stronger effect = lower value 0.986 | locus YGL240W, strain doc1, stronger effect = lower value 0.973 | locus YGL248W, strain PDE1, stronger effect = lower value 1 | locus YGL253W, strain hxk2, stronger effect = lower value 1 | locus YGR078C, strain PAC10, stronger effect = lower value 1.01 | locus YGR135W, strain pre9, stronger effect = lower value 1.03 | locus YGR229C, strain SMI1, stronger effect = lower value 1.12 | locus YGR252W, strain gcn5, stronger effect = lower value 0.986 | locus YHR013C, strain ard1, stronger effect = lower value 0.996 | locus YHR027C, strain rpn1, stronger effect = lower value 0.987 | locus YHR079C, strain IRE1 (second series), stronger effect = lower value 1.01 | locus YHR094C, strain hxt1, stronger effect = lower value 1.01 | locus YHR129C, strain ARP1, stronger effect = lower value 0.999 | locus YHR142W, strain chs7, stronger effect = lower value 1.02 | locus YHR200W, strain rpn10, stronger effect = lower value 1 | locus YIL066C, strain RNR3, stronger effect = lower value 0.995 | locus YIL073C, strain SPO22, stronger effect = lower value 1.05 | locus YIL125W, strain kgd1, stronger effect = lower value 1 | locus YIR030C, strain dcg1, stronger effect = lower value 1.01 | locus YJL092W, strain hpr5, stronger effect = lower value 1.01 | locus YJL095W, strain BCK1 (second series), stronger effect = lower value 1.02 | locus YJL095W, strain BCK1, stronger effect = lower value 1.01 | locus YJL115W, strain asf1, stronger effect = lower value 0.993 | locus YJL129C, strain trk1, stronger effect = lower value 0.978 | locus YJL134W, strain LCB3, stronger effect = lower value 1.01 | locus YJL154C, strain vps35, stronger effect = lower value 1 | locus YJL164C, strain tpk1, stronger effect = lower value 1.02 | locus YJL166W, strain qcr8, stronger effect = lower value 0.994 | locus YJL168C, strain set2, stronger effect = lower value 1.01 | locus YJL187C, strain SWE1 (second series), stronger effect = lower value 1.02 | locus YJL187C, strain SWE1, stronger effect = lower value 0.996 | locus YJR043C, strain POL32, stronger effect = lower value 0.987 | locus YJR075W, strain HOC1, stronger effect = lower value 0.997 | locus YKL009W, strain mrt4, stronger effect = lower value 0.977 | locus YKL068W, stronger effect = lower value 1.01 | locus YKL085W, strain MDH1 (second series), stronger effect = lower value 1 | locus YKL085W, strain MDH1, stronger effect = lower value 1 | locus YKL160W, strain elf1, stronger effect = lower value 1.01 | locus YKL190W, strain CNB1, stronger effect = lower value 1 | locus YKR001C, strain vps1, stronger effect = lower value 0.993 | locus YKR026C, strain gcn3, stronger effect = lower value 0.992 | locus YKR091W, strain srl3, stronger effect = lower value 1 | locus YLL001W, strain dnm1, stronger effect = lower value 1.01 | locus YLL026W, stronger effect = lower value 0.997 | locus YLL041C, strain sdh2, stronger effect = lower value 0.997 | locus YLR027C, strain aat2, stronger effect = lower value 0.984 | locus YLR039C, strain RIC1, stronger effect = lower value 0.95 | locus YLR058C, strain SHM2, stronger effect = lower value 1.01 | locus YLR102C, strain apc9, stronger effect = lower value 1.02 | locus YLR221C, strain rsa3, stronger effect = lower value 0.991 | locus YLR258W, strain gsy2, stronger effect = lower value 1.01 | locus YLR262C, strain YPT6 (second series), stronger effect = lower value 0.998 | locus YLR262C, strain YPT6, stronger effect = lower value 1 | locus YLR268W, strain sec22, stronger effect = lower value 1.01 | locus YLR320W, strain mms22, stronger effect = lower value 1 | locus YLR342W, strain FKS1, stronger effect = lower value 0.984 | locus YLR357W, strain rsc2, stronger effect = lower value 0.99 | locus YLR370C, strain arc18, stronger effect = lower value 1.01 | locus YLR371W, strain rom2, stronger effect = lower value 0.984 | locus YLR384C, strain iki3, stronger effect = lower value 0.999 | locus YLR418C, strain cdc73, stronger effect = lower value 1 | locus YML016C, strain PPZ1, stronger effect = lower value 0.999 | locus YML032C, strain rad52, stronger effect = lower value 1 | locus YML120C, strain ndi1, stronger effect = lower value 1.01 | locus YML124C, strain tub3, stronger effect = lower value 1.01 | locus YMR058W, strain fet3, stronger effect = lower value 1.01 | locus YMR078C, strain ctf18, stronger effect = lower value 1.01 | locus YMR125W, strain sto1, stronger effect = lower value 0.992 | locus YMR129W, stronger effect = lower value 1.01 | locus YMR205C, strain PFK2, stronger effect = lower value 0.982 | locus YMR223W, strain ubp8, stronger effect = lower value 1.01 | locus YMR231W, strain pep5, stronger effect = lower value 1 | locus YMR263W, strain SAP30, stronger effect = lower value 1.02 | locus YMR307W, strain GAS1, stronger effect = lower value 0.975 | locus YNL067W, strain RPL9B, stronger effect = lower value 1.04 | locus YNL071W, strain lat1, stronger effect = lower value 0.996 | locus YNL128W, strain TEP1, stronger effect = lower value 1.02 | locus YNL153C, strain GIM3, stronger effect = lower value 1.03 | locus YNL209W, strain ssb2, stronger effect = lower value 0.995 | locus YNL233W, strain BNI4, stronger effect = lower value 1 | locus YNL248C, strain rpa49, stronger effect = lower value 0.99 | locus YNL250W, strain rad50, stronger effect = lower value 1.02 | locus YNL271C, strain bni1, stronger effect = lower value 1.01 | locus YNL298W, strain CLA4, stronger effect = lower value 1.02 | locus YNL307C, strain MCK1, stronger effect = lower value 1.01 | locus YNL322C, strain KRE1 (second series), stronger effect = lower value 0.998 | locus YNL322C, strain KRE1, stronger effect = lower value 1.01 | locus YNR049C, strain mso1, stronger effect = lower value 0.997 | locus YNR052C, strain pop2, stronger effect = lower value 1.02 | locus YOL012C, strain htz1 0.761 | locus YOL147C, strain pex11, stronger effect = lower value 1.01 | locus YOR001W, strain rrp6, stronger effect = lower value 0.984 | locus YOR061W, strain CKA2, stronger effect = lower value 1.01 | locus YOR069W, strain VPS5, stronger effect = lower value 1.01 | locus YOR070C, strain gyp1, stronger effect = lower value 0.993 | locus YOR080W, strain dia2, stronger effect = lower value 0.997 | locus YOR083W, strain WHI5, stronger effect = lower value 1.01 | locus YOR106W, strain vam3, stronger effect = lower value 1.02 | locus YOR136W, strain idh2, stronger effect = lower value 1.01 | locus YOR144C, strain elg1, stronger effect = lower value 1.01 | locus YOR184W, strain ser1, stronger effect = lower value 1.01 | locus YOR265W, strain rbl2, stronger effect = lower value 1.01 | locus YOR270C, strain vph1, stronger effect = lower value 1.03 | locus YOR290C, strain snf2, stronger effect = lower value 1.02 | locus YOR316C, strain cot1, stronger effect = lower value 1.01 | locus YPL051W, strain arl3, stronger effect = lower value 1.01 | locus YPL055C, strain LGE1, stronger effect = lower value 0.989 | locus YPL078C, strain atp4, stronger effect = lower value 1.01 | locus YPL106C, strain sse1, stronger effect = lower value 0.988 | locus YPL240C, strain hsp82, stronger effect = lower value 1.01 | locus YPL241C, strain CIN2, stronger effect = lower value 1.01 | locus YPR119W, strain clb2, stronger effect = lower value 1 | locus YPR141C, strain kar3, stronger effect = lower value 1.01 | locus YPR163C, strain tif3, stronger effect = lower value 1.01 | locus YPR167C, strain met16, stronger effect = lower value 1.01 | strain wtn01, stronger effect = lower value 0.997
